Among all 330,000 compounds or so, about 940 (0.28%) were called active. No stated cut-off is given here; in the data, active means inhibition above about 12%; inactive means the rest. What follows is part of a selection rich in actives, with near analogues and random picks from the rest.
test: growth inhibition of E. coli expressing H. pylori AddAB, primary screen, AddAB inhibitor project, absorbance (AID 435030); conditions: at 11.9 µM, active compounds read high;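 further: 0% = vehicle wells of infected cells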

SMILES | inhibition
c1ccc2sc(N3CCNCC3)nc2c1 | -0.09% (inactive)
Cc1ccc(-n2c(-c3ccc([N+](=O)[O-])cc3)nc3ccccc3c2=O)cc1 | 0.16% (inactive)
C[C@]12CC[C@H](O)CC1=C([N+](=O)[O-])CC1C2CC[C@@]2(C)C1CC[C@@H]2O (stereo not given in full) | 1.39% (inactive)
CN(C)S(=O)(=O)c1cc(C(=O)N2CCC(C(=O)O)(c3ccccc3)CC2)ccc1Cl | 23.8% (active)
O=[N+]([O-])c1cnc2ccc3ccccc3c2c1 | 50.7% (active)
COc1ccc(S(=O)(=O)NCc2ccc(C(=O)N3CCC4(CC3)OCCO4)cc2)cc1 | 2.3% (inactive)
CCc1ccc(OCC(=O)N2CCN(CC(=O)Nc3ccccc3Cl)CC2)cc1 | -0.08% (inactive)
CCc1nc2ccccc2c(=O)n1-c1cccc(OC)c1 | 1.96% (inactive)
C/C(=N/O)c1ccc2ccc3ccccc3c2c1 | 1.43% (inactive)
Cc1ccc(-c2nn(CCC#N)cc2C(=O)O)cc1C | 2.06% (inactive)
